# Assay results reported in paper PMC7862700, “An all-to-all approach to the identification of sequence-specific readers for epigenetic DNA modifications on cytosine”.
# Key:
# Experiment in all cases: DAPPL (digital affinity profiling via proximity ligation, sequencing); 10 mM Tris-HCl pH 7.5, 50 mM NaCl, 1 mM DTT, 4% glycerol, room temperature, 30 min; GST-TFs on glutathione beads, 16-mer random dsDNA library, 0.1% formaldehyde crosslink after washing; high values mean tight binding
# FLI1 = target: T1, FLI1 (Homo sapiens, UniProt Q01543 1-452); settings: protein: recombinant; tags: N-terminal GST; dsDNA, one strand shown
# T1 sequence: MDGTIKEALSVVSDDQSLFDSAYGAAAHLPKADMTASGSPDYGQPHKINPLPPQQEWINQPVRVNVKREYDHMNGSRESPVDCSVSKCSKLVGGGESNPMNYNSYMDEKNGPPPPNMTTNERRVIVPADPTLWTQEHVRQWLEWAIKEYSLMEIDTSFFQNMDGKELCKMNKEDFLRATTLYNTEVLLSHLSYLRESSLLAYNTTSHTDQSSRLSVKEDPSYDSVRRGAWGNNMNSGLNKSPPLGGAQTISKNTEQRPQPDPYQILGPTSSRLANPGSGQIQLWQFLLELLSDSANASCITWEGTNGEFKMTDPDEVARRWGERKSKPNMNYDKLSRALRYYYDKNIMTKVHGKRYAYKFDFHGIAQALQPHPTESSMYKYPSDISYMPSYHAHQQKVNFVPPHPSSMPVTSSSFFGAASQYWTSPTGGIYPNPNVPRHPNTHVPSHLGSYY
# Summary of the method: (§1)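 Each value of binding signal is a hexamer's read frequency for a factor divided by the same hexamer's frequency in the tag-only sample. Barcoded, bead-captured GST fusions of human transcription factors made in yeast were pooled with that sample and incubated with 200 nmole of a random double-stranded 16-mer DNA library in Tris/NaCl/DTT/glycerol buffer at room temperature for 30 min. Washing, 0.1% formaldehyde crosslinking, proximity ligation, PCR and Illumina NextSeq500 sequencing followed.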
# ELK1 = target: T2, ELK1 (Homo sapiens, UniProt P19419 1-428); settings: protein: recombinant; tags: N-terminal GST; dsDNA, one strand shown
# T2 sequence: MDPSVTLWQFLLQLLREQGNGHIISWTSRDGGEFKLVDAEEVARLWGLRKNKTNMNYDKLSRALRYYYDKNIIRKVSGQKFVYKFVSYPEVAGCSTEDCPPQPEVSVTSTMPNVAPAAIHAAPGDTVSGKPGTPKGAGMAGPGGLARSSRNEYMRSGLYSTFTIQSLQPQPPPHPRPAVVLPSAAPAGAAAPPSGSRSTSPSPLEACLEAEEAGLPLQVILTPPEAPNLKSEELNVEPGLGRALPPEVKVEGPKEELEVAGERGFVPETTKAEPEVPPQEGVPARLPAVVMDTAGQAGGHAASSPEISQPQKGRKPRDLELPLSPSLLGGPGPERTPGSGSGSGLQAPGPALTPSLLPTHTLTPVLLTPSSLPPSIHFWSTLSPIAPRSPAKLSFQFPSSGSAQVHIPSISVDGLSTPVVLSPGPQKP
# Summary of the method: as §1
# GABPA = target: T3, GABPA (Homo sapiens, UniProt Q06546 1-454); settings: protein: recombinant; tags: N-terminal GST; dsDNA, one strand shown
# T3 sequence: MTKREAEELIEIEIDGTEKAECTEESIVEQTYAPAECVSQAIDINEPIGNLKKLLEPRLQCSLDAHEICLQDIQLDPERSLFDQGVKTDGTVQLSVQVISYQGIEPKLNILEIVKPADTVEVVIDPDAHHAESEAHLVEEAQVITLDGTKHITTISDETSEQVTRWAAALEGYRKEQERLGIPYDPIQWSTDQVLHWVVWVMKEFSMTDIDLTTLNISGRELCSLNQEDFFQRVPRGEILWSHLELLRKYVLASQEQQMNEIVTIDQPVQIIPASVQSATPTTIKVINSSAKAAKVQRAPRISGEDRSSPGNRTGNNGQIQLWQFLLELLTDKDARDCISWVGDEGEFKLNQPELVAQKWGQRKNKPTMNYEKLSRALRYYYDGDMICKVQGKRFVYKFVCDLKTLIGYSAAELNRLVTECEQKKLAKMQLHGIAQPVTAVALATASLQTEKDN
# Summary of the method: as §1
# ERG = target: T4, ERG (Homo sapiens, UniProt P11308 1-479); settings: protein: recombinant; tags: N-terminal GST; dsDNA, one strand shown
# T4 sequence: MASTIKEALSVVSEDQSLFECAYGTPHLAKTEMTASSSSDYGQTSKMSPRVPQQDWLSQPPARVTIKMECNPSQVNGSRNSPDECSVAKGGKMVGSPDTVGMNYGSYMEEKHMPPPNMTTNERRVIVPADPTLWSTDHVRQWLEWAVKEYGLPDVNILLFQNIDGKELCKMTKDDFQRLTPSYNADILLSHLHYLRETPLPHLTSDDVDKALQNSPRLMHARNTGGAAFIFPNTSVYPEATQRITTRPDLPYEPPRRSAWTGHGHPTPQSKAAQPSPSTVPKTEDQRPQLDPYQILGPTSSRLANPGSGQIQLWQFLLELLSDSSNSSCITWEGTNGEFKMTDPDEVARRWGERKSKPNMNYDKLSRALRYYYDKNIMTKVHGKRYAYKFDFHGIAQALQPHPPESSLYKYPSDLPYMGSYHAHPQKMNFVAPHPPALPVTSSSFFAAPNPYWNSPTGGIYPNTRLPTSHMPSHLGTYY
# Summary of the method: as §1
# ELF1 = ELF1 (Homo sapiens, UniProt P32519 1-619); settings: protein: recombinant; tags: N-terminal GST; dsDNA, one strand shown
# Summary of the method: as §1
# EHF = target: T5, EHF (Homo sapiens, UniProt Q9NZC4 1-300); settings: protein: recombinant; tags: N-terminal GST; dsDNA, one strand shown
# T5 sequence: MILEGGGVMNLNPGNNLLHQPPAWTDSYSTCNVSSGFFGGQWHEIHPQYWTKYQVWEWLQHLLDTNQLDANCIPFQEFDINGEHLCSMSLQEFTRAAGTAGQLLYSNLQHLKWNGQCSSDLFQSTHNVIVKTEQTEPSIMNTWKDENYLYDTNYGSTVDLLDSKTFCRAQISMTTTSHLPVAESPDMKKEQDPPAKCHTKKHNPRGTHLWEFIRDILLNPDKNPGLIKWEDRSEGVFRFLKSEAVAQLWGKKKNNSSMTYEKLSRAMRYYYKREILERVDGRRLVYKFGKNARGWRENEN
# Summary of the method: as §1
# SPI1 = SPI1 (Homo sapiens, UniProt P17947 1-270); settings: protein: recombinant; tags: N-terminal GST; dsDNA, one strand shown
# Summary of the method: as §1
# SPIB = SPIB (Homo sapiens, UniProt Q01892 1-262); settings: protein: recombinant; tags: N-terminal GST; dsDNA, one strand shown
# Summary of the method: as §1
# ELK3 = target: T6, ELK3 (Homo sapiens, UniProt P41970 1-407); settings: protein: recombinant; tags: N-terminal GST; dsDNA, one strand shown
# T6 sequence: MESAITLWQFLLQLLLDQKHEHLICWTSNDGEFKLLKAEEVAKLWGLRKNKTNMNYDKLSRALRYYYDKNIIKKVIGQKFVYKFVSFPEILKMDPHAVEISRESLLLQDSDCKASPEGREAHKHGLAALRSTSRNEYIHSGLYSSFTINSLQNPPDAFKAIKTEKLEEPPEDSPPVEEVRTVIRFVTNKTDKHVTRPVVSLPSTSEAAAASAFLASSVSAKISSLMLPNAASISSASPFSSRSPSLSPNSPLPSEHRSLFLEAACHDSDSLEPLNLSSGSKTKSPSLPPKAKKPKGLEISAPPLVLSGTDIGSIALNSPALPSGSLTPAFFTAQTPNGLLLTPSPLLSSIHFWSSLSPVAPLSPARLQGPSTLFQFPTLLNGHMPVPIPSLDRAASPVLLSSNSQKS
# Summary of the method: as §1
# FEV = target: T7, FEV (Homo sapiens, UniProt Q99581 1-238); settings: protein: recombinant; tags: N-terminal GST; dsDNA, one strand shown
# T7 sequence: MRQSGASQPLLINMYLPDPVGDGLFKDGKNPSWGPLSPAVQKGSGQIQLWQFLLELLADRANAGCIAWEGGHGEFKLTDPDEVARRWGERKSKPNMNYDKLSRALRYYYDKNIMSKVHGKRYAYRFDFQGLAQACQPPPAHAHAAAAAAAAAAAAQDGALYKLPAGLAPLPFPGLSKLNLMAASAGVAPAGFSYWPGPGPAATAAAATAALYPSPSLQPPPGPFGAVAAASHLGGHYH
# Summary of the method: as §1
# ETV5 = ETV5 (Homo sapiens, UniProt P41161 1-510); settings: protein: recombinant; tags: N-terminal GST; dsDNA, one strand shown
# Summary of the method: as §1
# HSF1 = HSF1 (Homo sapiens, UniProt Q00613 1-529); settings: protein: recombinant; tags: N-terminal GST; chain copies: 3; dsDNA, one strand shown
# Summary of the method: as §1
# SPIC = target: T8, SPIC (Homo sapiens, UniProt Q8N5J4 1-248); settings: protein: recombinant; tags: N-terminal GST; dsDNA, one strand shown
# T8 sequence: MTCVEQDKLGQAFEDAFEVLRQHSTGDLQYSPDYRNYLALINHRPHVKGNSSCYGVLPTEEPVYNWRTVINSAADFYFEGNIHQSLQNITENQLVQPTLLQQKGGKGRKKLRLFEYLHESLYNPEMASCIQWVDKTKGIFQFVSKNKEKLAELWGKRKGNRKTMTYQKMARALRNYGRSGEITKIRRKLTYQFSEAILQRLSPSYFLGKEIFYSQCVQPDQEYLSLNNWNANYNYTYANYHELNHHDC
# Summary of the method: as §1
# ELF4 = ELF4 (Homo sapiens, UniProt Q99607 1-663); settings: protein: recombinant; tags: N-terminal GST; dsDNA, one strand shown
# Summary of the method: as §1
# ELK4 = target: T9, ELK4 (Homo sapiens, UniProt P28324-2 1-405); settings: protein: recombinant; tags: N-terminal GST; dsDNA, one strand shown
# T9 sequence: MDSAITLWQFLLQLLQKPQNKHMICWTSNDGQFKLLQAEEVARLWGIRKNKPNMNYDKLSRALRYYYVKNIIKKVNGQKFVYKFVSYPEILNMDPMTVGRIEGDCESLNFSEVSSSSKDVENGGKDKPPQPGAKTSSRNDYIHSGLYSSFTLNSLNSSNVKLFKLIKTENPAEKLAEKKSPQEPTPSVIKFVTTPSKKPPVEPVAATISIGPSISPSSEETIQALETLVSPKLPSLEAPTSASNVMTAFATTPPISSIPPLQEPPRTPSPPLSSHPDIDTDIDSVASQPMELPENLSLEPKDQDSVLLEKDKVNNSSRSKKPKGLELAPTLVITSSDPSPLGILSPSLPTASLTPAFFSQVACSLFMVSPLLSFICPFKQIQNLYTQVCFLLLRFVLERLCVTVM
# Summary of the method: as §1
# ETV2 = target: T10, ETV2 (Homo sapiens, UniProt O00321 1-342); settings: protein: recombinant; tags: N-terminal GST; dsDNA, one strand shown
# T10 sequence: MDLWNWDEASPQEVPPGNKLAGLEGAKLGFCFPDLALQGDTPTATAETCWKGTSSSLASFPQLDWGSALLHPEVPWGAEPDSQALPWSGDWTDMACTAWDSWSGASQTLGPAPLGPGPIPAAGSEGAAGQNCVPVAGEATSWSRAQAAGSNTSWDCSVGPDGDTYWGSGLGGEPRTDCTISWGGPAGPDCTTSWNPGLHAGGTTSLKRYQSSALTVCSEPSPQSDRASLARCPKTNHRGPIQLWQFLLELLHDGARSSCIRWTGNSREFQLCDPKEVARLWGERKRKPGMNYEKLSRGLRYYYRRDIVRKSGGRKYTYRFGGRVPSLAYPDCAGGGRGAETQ
# Summary of the method: as §1
# ELF3 = target: T11, ELF3 (Homo sapiens, UniProt P78545 1-371); settings: protein: recombinant; tags: N-terminal GST; dsDNA, one strand shown
# T11 sequence: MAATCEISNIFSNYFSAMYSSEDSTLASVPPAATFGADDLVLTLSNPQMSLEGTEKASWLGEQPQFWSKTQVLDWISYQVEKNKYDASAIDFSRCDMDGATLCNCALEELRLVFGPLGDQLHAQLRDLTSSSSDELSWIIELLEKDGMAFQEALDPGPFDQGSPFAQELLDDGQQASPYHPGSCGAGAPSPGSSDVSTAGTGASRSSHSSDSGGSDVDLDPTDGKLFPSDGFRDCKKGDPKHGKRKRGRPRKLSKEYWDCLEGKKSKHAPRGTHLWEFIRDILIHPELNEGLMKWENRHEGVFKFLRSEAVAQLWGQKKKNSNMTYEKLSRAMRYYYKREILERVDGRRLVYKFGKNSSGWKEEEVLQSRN
# Summary of the method: as §1
# CRX = CRX (Homo sapiens, UniProt O43186 1-299); settings: protein: recombinant; tags: N-terminal GST; dsDNA, one strand shown
# Summary of the method: as §1
# ETV1 = ETV1 (Homo sapiens, UniProt P50549 1-477); settings: protein: recombinant; tags: N-terminal GST; dsDNA, one strand shown
# Summary of the method: as §1
# Sequence of SPIB (Q01892 whole entry): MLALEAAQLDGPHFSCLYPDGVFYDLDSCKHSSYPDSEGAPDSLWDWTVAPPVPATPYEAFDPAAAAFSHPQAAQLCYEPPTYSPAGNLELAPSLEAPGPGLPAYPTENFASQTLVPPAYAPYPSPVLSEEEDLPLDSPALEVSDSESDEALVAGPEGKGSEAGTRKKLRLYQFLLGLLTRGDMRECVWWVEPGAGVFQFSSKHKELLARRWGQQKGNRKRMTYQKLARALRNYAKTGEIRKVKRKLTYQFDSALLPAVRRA
# Sequence of HSF1 (Q00613 whole entry): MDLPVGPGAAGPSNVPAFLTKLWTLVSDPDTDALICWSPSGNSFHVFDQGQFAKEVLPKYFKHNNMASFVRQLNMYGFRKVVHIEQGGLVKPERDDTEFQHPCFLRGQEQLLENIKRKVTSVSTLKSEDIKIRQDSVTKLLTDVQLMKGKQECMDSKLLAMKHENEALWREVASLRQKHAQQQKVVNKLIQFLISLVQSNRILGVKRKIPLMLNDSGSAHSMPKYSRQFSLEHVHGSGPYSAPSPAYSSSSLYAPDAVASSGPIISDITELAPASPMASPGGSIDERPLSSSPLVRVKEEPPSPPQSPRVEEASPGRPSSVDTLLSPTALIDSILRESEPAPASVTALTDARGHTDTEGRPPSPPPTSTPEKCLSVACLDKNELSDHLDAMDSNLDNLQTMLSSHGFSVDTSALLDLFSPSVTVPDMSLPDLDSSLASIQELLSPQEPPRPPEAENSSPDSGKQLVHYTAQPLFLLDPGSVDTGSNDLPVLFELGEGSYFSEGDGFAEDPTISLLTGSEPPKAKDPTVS
# Sequence of ETV5 (P41161 whole entry): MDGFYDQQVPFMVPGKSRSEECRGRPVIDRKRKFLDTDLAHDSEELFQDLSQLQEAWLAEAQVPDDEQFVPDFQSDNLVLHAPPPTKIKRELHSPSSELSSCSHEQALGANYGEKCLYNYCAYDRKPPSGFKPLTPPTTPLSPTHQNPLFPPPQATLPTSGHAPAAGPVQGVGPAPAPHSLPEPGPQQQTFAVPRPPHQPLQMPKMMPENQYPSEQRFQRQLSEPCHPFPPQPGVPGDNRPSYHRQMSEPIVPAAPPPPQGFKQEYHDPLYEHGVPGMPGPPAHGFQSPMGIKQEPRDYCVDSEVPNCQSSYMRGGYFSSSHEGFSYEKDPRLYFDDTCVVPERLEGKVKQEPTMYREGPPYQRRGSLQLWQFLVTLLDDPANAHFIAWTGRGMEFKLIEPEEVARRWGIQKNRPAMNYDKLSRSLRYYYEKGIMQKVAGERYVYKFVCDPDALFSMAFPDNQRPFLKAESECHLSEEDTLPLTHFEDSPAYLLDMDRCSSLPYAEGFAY
# Sequence of ELF4 (Q99607 whole entry): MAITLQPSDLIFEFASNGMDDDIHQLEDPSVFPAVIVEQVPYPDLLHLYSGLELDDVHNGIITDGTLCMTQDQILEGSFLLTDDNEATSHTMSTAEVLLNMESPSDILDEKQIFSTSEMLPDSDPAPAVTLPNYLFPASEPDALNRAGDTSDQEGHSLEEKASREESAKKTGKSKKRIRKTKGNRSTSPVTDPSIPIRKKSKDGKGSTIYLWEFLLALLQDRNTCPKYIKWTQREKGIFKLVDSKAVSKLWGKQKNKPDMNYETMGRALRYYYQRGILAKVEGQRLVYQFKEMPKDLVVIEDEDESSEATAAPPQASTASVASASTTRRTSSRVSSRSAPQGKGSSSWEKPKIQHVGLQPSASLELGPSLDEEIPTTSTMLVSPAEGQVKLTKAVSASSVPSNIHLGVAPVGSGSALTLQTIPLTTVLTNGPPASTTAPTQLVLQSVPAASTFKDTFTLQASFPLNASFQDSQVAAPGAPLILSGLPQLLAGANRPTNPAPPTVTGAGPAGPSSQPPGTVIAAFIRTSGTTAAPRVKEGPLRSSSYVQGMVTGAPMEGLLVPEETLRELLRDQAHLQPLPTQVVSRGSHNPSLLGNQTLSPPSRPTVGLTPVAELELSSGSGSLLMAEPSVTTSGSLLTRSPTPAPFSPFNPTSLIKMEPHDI
# Sequence of CRX (O43186 whole entry): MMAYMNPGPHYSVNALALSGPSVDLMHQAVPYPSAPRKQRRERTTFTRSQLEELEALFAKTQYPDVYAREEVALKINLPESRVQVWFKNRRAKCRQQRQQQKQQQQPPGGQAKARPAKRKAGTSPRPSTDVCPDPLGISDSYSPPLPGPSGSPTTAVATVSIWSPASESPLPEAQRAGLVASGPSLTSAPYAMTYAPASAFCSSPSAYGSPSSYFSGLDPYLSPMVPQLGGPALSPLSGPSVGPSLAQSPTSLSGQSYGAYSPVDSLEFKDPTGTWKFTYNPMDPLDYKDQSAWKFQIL
# Sequence of ELF1 (P32519 whole entry): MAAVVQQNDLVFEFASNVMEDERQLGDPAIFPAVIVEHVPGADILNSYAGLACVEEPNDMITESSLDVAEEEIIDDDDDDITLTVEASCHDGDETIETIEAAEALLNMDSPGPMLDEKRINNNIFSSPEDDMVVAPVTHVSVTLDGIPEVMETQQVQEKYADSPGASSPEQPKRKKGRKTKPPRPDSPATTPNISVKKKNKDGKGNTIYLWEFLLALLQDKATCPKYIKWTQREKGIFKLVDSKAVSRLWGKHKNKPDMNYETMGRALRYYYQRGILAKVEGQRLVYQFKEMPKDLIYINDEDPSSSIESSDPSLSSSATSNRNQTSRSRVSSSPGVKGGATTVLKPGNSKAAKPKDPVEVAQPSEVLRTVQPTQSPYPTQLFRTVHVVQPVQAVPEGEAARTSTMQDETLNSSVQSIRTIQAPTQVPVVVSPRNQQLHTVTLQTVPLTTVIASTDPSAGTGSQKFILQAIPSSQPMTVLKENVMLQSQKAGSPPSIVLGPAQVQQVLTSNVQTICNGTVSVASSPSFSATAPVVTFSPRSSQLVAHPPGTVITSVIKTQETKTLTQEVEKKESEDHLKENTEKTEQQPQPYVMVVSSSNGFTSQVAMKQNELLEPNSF
# Sequence of ETV1 (P50549 whole entry): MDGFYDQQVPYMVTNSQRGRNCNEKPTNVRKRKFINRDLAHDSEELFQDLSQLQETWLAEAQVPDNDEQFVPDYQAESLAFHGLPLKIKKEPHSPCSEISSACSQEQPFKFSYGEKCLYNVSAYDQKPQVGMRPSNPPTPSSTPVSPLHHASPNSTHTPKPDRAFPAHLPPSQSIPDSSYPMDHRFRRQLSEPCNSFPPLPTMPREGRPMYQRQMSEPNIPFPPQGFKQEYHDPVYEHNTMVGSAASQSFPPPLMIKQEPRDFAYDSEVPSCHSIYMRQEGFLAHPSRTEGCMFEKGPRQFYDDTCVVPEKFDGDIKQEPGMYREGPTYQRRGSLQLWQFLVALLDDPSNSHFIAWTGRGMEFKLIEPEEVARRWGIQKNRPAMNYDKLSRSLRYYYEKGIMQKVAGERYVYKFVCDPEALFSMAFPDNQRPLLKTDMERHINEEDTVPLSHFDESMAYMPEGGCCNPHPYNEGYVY
sequence,measurement,setting,value
CTAAAA,binding signal,FLI1,"1.13 fold enrichment (6-mer frequency, TF over GST control)"
same,binding signal,ELK1,"1.12 fold enrichment (6-mer frequency, TF over GST control)"
same,binding signal,GABPA,"1.18 fold enrichment (6-mer frequency, TF over GST control)"
same,binding signal,ERG,"1.2 fold enrichment (6-mer frequency, TF over GST control)"
same,binding signal,ELF1,"1.13 fold enrichment (6-mer frequency, TF over GST control)"
same,binding signal,EHF,"1.1 fold enrichment (6-mer frequency, TF over GST control)"
same,binding signal,SPI1,"1.26 fold enrichment (6-mer frequency, TF over GST control)"
same,binding signal,SPIB,"1.1 fold enrichment (6-mer frequency, TF over GST control)"
same,binding signal,ELK3,"1.13 fold enrichment (6-mer frequency, TF over GST control)"
same,binding signal,FEV,"1.09 fold enrichment (6-mer frequency, TF over GST control)"
same,binding signal,ETV5,"1.16 fold enrichment (6-mer frequency, TF over GST control)"
same,binding signal,HSF1,"1.26 fold enrichment (6-mer frequency, TF over GST control)"
same,binding signal,SPIC,"1.25 fold enrichment (6-mer frequency, TF over GST control)"
same,binding signal,ELF4,"1.24 fold enrichment (6-mer frequency, TF over GST control)"
same,binding signal,ELK4,"1.21 fold enrichment (6-mer frequency, TF over GST control)"
same,binding signal,ETV2,"1.21 fold enrichment (6-mer frequency, TF over GST control)"
same,binding signal,ELF3,"1.12 fold enrichment (6-mer frequency, TF over GST control)"
same,binding signal,CRX,"1.4 fold enrichment (6-mer frequency, TF over GST control)"
same,binding signal,ETV1,"1.19 fold enrichment (6-mer frequency, TF over GST control)"
